Measured values: PubChem BioAssay AID1159580 (chemical genetic matrix, 2015)
The whole screen tested about 5,500 compounds, of which about 2,000 (36%) were called active. Roughly 18% stayed inconclusive and do not appear here. No stated cut-off is given here; in the data, active means normalized growth mostly below about 0.91 (no sharp cut-off); inconclusive means no clear call, values can overlap the other calls; inactive means mostly above about 0.92. The list shows a part of the results.

Experiment: chemical genetic growth profiling, strain panel (AID 1159580);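 further: tested at 20 µM; growth read once vehicle control cultures reached saturation at 30 °C; 1 = growth at the plate median or of vehicle wells; lower values mean less growth of the strain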
Conditions: S. cerevisiae deletion strains, growth OD
[1] = locus YBR229C, strain ROT2, hits give low values
[2] = locus YCL061C, strain MRC1, hits give low values
[3] = locus YDL101C, strain DUN1, hits give low values
[4] = locus YEL061C, strain CIN8, hits give low values
[5] = locus YHR030C, strain SLT2, hits give low values
[6] = locus YJR075W, strain HOC1, hits give low values
[7] = locus YLR039C, strain RIC1, hits give low values
[8] = locus YMR307W, strain GAS1, hits give low values
[9] = locus YPL241C, strain CIN2, hits give low values

Measured: normalized growth

N#C/C(=C\N(CCS(=O)(=O)c1ccc(Cl)cc1)Cc1cccs1)S(=O)(=O)c1ccc(Cl)cc1
inactive: locus YAL013W, strain DEP1, hits give low values 0.999 | [1] 1.01 | [2] 1.02 | [3] 1 | locus YDR150W, strain NUM1, hits give low values 1.08 | [4] 0.973 | locus YGR078C, strain PAC10, hits give low values 1.01 | [5] 1.05 | locus YHR087W, strain rtc3, hits give low values 1.01 | locus YJR043C, strain POL32, hits give low values 1.03 | [6] 1.04 | locus YKL190W, strain CNB1, hits give low values 0.987 | [7] 1.06 | locus YLR058C, strain SHM2 (second series), hits give low values 1 | locus YLR085C, strain ARP6, hits give low values 0.943 | locus YLR262C, strain YPT6, hits give low values 1.06 | locus YML094W, strain GIM5, hits give low values 0.981 | locus YMR219W, strain ESC1, hits give low values 1 | locus YMR263W, strain SAP30, hits give low values 1.09 | [8] 1.08 | locus YNL153C, strain GIM3, hits give low values 1.03 | locus YNL298W, strain CLA4 (second series), hits give low values 0.947 | locus YNL322C, strain KRE1, hits give low values 0.996 | locus YNR030W, strain Alg12, hits give low values 1 | locus YPL055C, strain LGE1, hits give low values 1.13 | [9] 0.981 | locus YPR135W, strain CTF4, hits give low values 1.19

COc1c2c(cc3c1OCO3)C13C=C[C@H](OC)CC1N(C2)CC3O (stereo not given in full)
inactive: locus YAL021C, strain ccr4, hits give low values 0.966 | locus YAL026C, strain drs2, hits give low values 0.976 | locus YAL030W, strain snc1, hits give low values 0.996 | locus YBL061C, strain skt5, hits give low values 0.984 | locus YBR009C, strain hhf1, hits give low values 1 | locus YBR021W, strain FUR4, hits give low values 1.06 | locus YBR023C, strain chs3, hits give low values 0.981 | locus YBR171W, strain sec66, hits give low values 1 | [1] 1 | locus YBR231C, strain swc5, hits give low values 1 | locus YBR279W, strain paf1, hits give low values 0.963 | locus YCL011C, strain gbp2, hits give low values 0.969 | locus YCL016C, strain dcc1, hits give low values 0.955 | locus YCL029C, strain bik1, hits give low values 0.981 | [2] 0.979 | locus YCL069W, strain vba3, hits give low values 0.991 | locus YCR088W, strain abp1, hits give low values 0.991 | locus YDL005C, strain med2, hits give low values 0.976 | locus YDL035C, strain GPR1, hits give low values 1.03 | locus YDL040C, strain nat1, hits give low values 1 | locus YDL074C, strain BRE1, hits give low values 1.01 | [3] 0.985 | locus YDL185W, strain tfp1, hits give low values 0.961 | locus YDL192W, strain arf1, hits give low values 0.986 | locus YDR001C, strain nth1, hits give low values 0.988 | locus YDR069C, strain doa4, hits give low values 0.963 | locus YDR101C, strain arx1, hits give low values 1.01 | locus YDR137W, strain rgp1, hits give low values 0.953 | locus YDR159W, strain sac3, hits give low values 0.968 | locus YDR162C, strain NBP2, hits give low values 0.99 | locus YDR195W, strain ref2 0.966 | locus YDR297W, strain sur2, hits give low values 0.976 | locus YDR318W, strain mcm21, hits give low values 0.989 | locus YDR334W, strain swr1, hits give low values 0.978 | locus YDR335W, strain msn5, hits give low values 0.972 | locus YDR388W, hits give low values 0.983 | locus YDR392W, strain spt3, hits give low values 0.915 | locus YDR502C, strain sam2, hits give low values 0.988 | locus YEL003W, strain gim4, hits give low values 1 | locus YEL037C, strain rad23, hits give low values 0.983 | locus YEL061C, strain CIN8 (second series), hits give low values 0.984 | [4] 1 | locus YER015W, strain faa2, hits give low values 0.972 | locus YER016W, strain bim1, hits give low values 0.975 | locus YER110C, hits give low values 0.97 | locus YER111C, strain swi4, hits give low values 0.977 | locus YER155C, strain BEM2 (second series), hits give low values 1.05 | locus YER155C, strain BEM2, hits give low values 0.997 | locus YER167W, strain BCK2, hits give low values 0.998 | locus YFR010W, strain ubp6, hits give low values 1.02 | locus YGL078C, strain dbp3, hits give low values 0.975 | locus YGL086W, strain mad1, hits give low values 1 | locus YGL167C, strain pmr1, hits give low values 0.999 | locus YGL173C, strain kem1, hits give low values 1.01 | locus YGL227W, strain vid30, hits give low values 0.987 | locus YGL240W, strain doc1, hits give low values 1.04 | locus YGL248W, strain PDE1, hits give low values 0.999 | locus YGL253W, strain hxk2, hits give low values 0.963 | locus YGR135W, strain pre9, hits give low values 0.972 | locus YGR252W, strain gcn5, hits give low values 1.08 | locus YHR013C, strain ard1, hits give low values 0.956 | locus YHR027C, strain rpn1, hits give low values 0.989 | [5] 0.986 | locus YHR079C, strain IRE1 (second series), hits give low values 0.986 | locus YHR094C, strain hxt1, hits give low values 0.978 | locus YHR129C, strain ARP1, hits give low values 0.994 | locus YHR142W, strain chs7, hits give low values 0.951 | locus YHR200W, strain rpn10, hits give low values 0.992 | locus YIL066C, strain RNR3, hits give low values 1 | locus YIL073C, strain SPO22, hits give low values 0.94 | locus YIL125W, strain kgd1, hits give low values 0.984 | locus YIR030C, strain dcg1, hits give low values 0.97 | locus YJL092W, strain hpr5, hits give low values 0.982 | locus YJL095W, strain BCK1 (second series), hits give low values 0.972 | locus YJL095W, strain BCK1, hits give low values 0.975 | locus YJL115W, strain asf1, hits give low values 0.957 | locus YJL129C, strain trk1, hits give low values 0.95 | locus YJL134W, strain LCB3, hits give low values 0.99 | locus YJL154C, strain vps35, hits give low values 0.977 | locus YJL164C, strain tpk1, hits give low values 1.02 | locus YJL166W, strain qcr8, hits give low values 0.989 | locus YJL168C, strain set2, hits give low values 0.985 | locus YJL187C, strain SWE1 (second series), hits give low values 0.98 | locus YJL187C, strain SWE1, hits give low values 0.987 | [6] 1 | locus YKL009W, strain mrt4, hits give low values 0.992 | locus YKL068W, hits give low values 0.98 | locus YKL085W, strain MDH1 (second series), hits give low values 1 | locus YKL085W, strain MDH1, hits give low values 1 | locus YKL160W, strain elf1, hits give low values 0.95 | locus YKR001C, strain vps1, hits give low values 0.99 | locus YKR026C, strain gcn3, hits give low values 0.993 | locus YKR091W, strain srl3, hits give low values 0.978 | locus YLL001W, strain dnm1, hits give low values 0.996 | locus YLL026W, hits give low values 0.98 | locus YLL041C, strain sdh2, hits give low values 0.98 | locus YLR027C, strain aat2, hits give low values 0.996 | [7] 1 | locus YLR058C, strain SHM2, hits give low values 0.994 | locus YLR102C, strain apc9, hits give low values 0.988 | locus YLR221C, strain rsa3, hits give low values 1.04 | locus YLR258W, strain gsy2, hits give low values 0.981 | locus YLR262C, strain YPT6 (second series), hits give low values 1 | locus YLR268W, strain sec22, hits give low values 1.02 | locus YLR320W, strain mms22, hits give low values 1.02 | locus YLR342W, strain FKS1 (second series), hits give low values 1.08 | locus YLR342W, strain FKS1, hits give low values 0.988 | locus YLR357W, strain rsc2, hits give low values 0.981 | locus YLR370C, strain arc18, hits give low values 0.971 | locus YLR371W, strain rom2, hits give low values 0.957 | locus YLR384C, strain iki3, hits give low values 0.978 | locus YLR418C, strain cdc73, hits give low values 1.01 | locus YML016C, strain PPZ1, hits give low values 0.999 | locus YML032C, strain rad52, hits give low values 1 | locus YML120C, strain ndi1, hits give low values 1 | locus YML124C, strain tub3, hits give low values 0.982 | locus YMR058W, strain fet3, hits give low values 0.979 | locus YMR078C, strain ctf18, hits give low values 0.967 | locus YMR125W, strain sto1, hits give low values 0.98 | locus YMR129W, hits give low values 0.965 | locus YMR205C, strain PFK2, hits give low values 1.02 | locus YMR223W, strain ubp8, hits give low values 0.986 | locus YMR231W, strain pep5, hits give low values 0.993 | [8] 1.23 | locus YNL067W, strain RPL9B, hits give low values 0.974 | locus YNL071W, strain lat1, hits give low values 0.993 | locus YNL128W, strain TEP1, hits give low values 0.985 | locus YNL209W, strain ssb2, hits give low values 0.963 | locus YNL233W, strain BNI4, hits give low values 1.01 | locus YNL248C, strain rpa49, hits give low values 0.938 | locus YNL250W, strain rad50, hits give low values 0.983 | locus YNL271C, strain bni1, hits give low values 0.992 | locus YNL298W, strain CLA4, hits give low values 0.985 | locus YNL307C, strain MCK1, hits give low values 0.991 | locus YNL322C, strain KRE1 (second series), hits give low values 0.983 | locus YNR049C, strain mso1, hits give low values 0.954 | locus YNR052C, strain pop2, hits give low values 0.977 | locus YOL012C, strain htz1 0.827 | locus YOL147C, strain pex11, hits give low values 0.983 | locus YOR001W, strain rrp6, hits give low values 1.05 | locus YOR061W, strain CKA2, hits give low values 0.993 | locus YOR069W, strain VPS5, hits give low values 0.986 | locus YOR070C, strain gyp1, hits give low values 0.974 | locus YOR080W, strain dia2, hits give low values 0.964 | locus YOR083W, strain WHI5, hits give low values 0.928 | locus YOR106W, strain vam3, hits give low values 0.957 | locus YOR136W, strain idh2, hits give low values 0.992 | locus YOR144C, strain elg1, hits give low values 0.99 | locus YOR184W, strain ser1, hits give low values 1.04 | locus YOR265W, strain rbl2, hits give low values 0.99 | locus YOR270C, strain vph1, hits give low values 0.973 | locus YOR290C, strain snf2, hits give low values 0.956 | locus YOR316C, strain cot1, hits give low values 0.983 | locus YPL051W, strain arl3, hits give low values 0.963 | locus YPL078C, strain atp4, hits give low values 0.96 | locus YPL106C, strain sse1, hits give low values 0.984 | locus YPL240C, strain hsp82, hits give low values 0.992 | [9] 0.988 | locus YPR119W, strain clb2, hits give low values 0.981 | locus YPR141C, strain kar3, hits give low values 0.968 | locus YPR163C, strain tif3, hits give low values 0.996 | locus YPR167C, strain met16, hits give low values 0.981 | strain wtn01, hits give low values 1.01
